Source: PubChem BioAssay AID1159580 (chemical genetic matrix, 2015)
About 2,000 (36%) of roughly 5,500 compounds were called active. Not shown: some 18% with an inconclusive outcome. No stated cut-off is given here; in the data, active means normalized growth mostly below about 0.91 (no sharp cut-off); inconclusive means no clear call, values can overlap the other calls; inactive means mostly above about 0.92. The list shows a part of the results.

Experiment: chemical genetic growth profiling, strain panel (AID 1159580);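 further: tested at 20 µM; growth read once vehicle control cultures reached saturation at 30 °C; 1 = growth at the plate median or of vehicle wells; lower values mean less growth of the strain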
Settings: growth OD

Measured: normalized growth

Oc1c(Cl)cc(Cl)c2cccnc12
active: S. cerevisiae deletion strains, locus YJR066W, strain TOR1, hits give low values -0.00116 | S. cerevisiae deletion strains, locus YJR075W, strain HOC1, hits give low values 0.0672 | S. cerevisiae deletion strains, locus YKL009W, strain mrt4, hits give low values 0.092 | S. cerevisiae deletion strains, locus YKL068W, hits give low values 0.0598 | S. cerevisiae deletion strains, locus YKL085W, strain MDH1 (second series), hits give low values 0.057 | S. cerevisiae deletion strains, locus YKL085W, strain MDH1, hits give low values 0.057 | S. cerevisiae deletion strains, locus YKL160W, strain elf1, hits give low values 0.067 | S. cerevisiae deletion strains, locus YKL190W, strain CNB1, hits give low values 0.0458 | S. cerevisiae deletion strains, locus YKR001C, strain vps1, hits give low values 0.0676 | S. cerevisiae deletion strains, locus YKR026C, strain gcn3, hits give low values 0.0676 | S. cerevisiae deletion strains, locus YKR091W, strain srl3, hits give low values 0.0658 | S. cerevisiae deletion strains, locus YLL001W, strain dnm1, hits give low values 0.0628 | S. cerevisiae deletion strains, locus YLL026W, hits give low values 0.0652 | S. cerevisiae deletion strains, locus YLL041C, strain sdh2, hits give low values 0.0595 | S. cerevisiae deletion strains, locus YLR027C, strain aat2, hits give low values 0.0596 | S. cerevisiae deletion strains, locus YLR039C, strain RIC1, hits give low values 0.0746 | S. cerevisiae deletion strains, locus YLR058C, strain SHM2, hits give low values 0.0468 | S. cerevisiae deletion strains, locus YLR102C, strain apc9, hits give low values 0.0634 | S. cerevisiae deletion strains, locus YLR113W, strain HOG1, hits give low values 0.152 | S. cerevisiae deletion strains, locus YLR221C, strain rsa3, hits give low values 0.0659 | S. cerevisiae deletion strains, locus YLR258W, strain gsy2, hits give low values 0.0626 | S. cerevisiae deletion strains, locus YLR262C, strain YPT6 (second series), hits give low values 0.0862 | S. cerevisiae deletion strains, locus YLR262C, strain YPT6, hits give low values 0.0908 | S. cerevisiae deletion strains, locus YLR268W, strain sec22, hits give low values 0.0715 | S. cerevisiae deletion strains, locus YLR320W, strain mms22, hits give low values 0.0895 | S. cerevisiae deletion strains, locus YLR330W, strain CHS5, hits give low values 0.0519 | S. cerevisiae deletion strains, locus YLR342W, strain FKS1 (second series), hits give low values 0.0706 | S. cerevisiae deletion strains, locus YLR342W, strain FKS1, hits give low values 0.068 | S. cerevisiae deletion strains, locus YLR357W, strain rsc2, hits give low values 0.116 | S. cerevisiae deletion strains, locus YLR370C, strain arc18, hits give low values 0.0682 | S. cerevisiae deletion strains, locus YLR371W, strain rom2, hits give low values 0.0693 | S. cerevisiae deletion strains, locus YLR384C, strain iki3, hits give low values 0.0654 | S. cerevisiae deletion strains, locus YLR418C, strain cdc73, hits give low values 0.106 | S. cerevisiae deletion strains, locus YML016C, strain PPZ1, hits give low values 0.0467 | S. cerevisiae deletion strains, locus YML032C, strain rad52, hits give low values 0.0695 | S. cerevisiae deletion strains, locus YML120C, strain ndi1, hits give low values 0.0608 | S. cerevisiae deletion strains, locus YML124C, strain tub3, hits give low values 0.0633 | S. cerevisiae deletion strains, locus YMR058W, strain fet3, hits give low values 0.0638 | S. cerevisiae deletion strains, locus YMR078C, strain ctf18, hits give low values 0.0725 | S. cerevisiae deletion strains, locus YMR125W, strain sto1, hits give low values 0.0693 | S. cerevisiae deletion strains, locus YMR129W, hits give low values 0.0704 | S. cerevisiae deletion strains, locus YMR205C, strain PFK2, hits give low values 0.087 | S. cerevisiae deletion strains, locus YMR223W, strain ubp8, hits give low values 0.0733 | S. cerevisiae deletion strains, locus YMR231W, strain pep5, hits give low values 0.0731 | S. cerevisiae deletion strains, locus YMR263W, strain SAP30, hits give low values 0.057 | S. cerevisiae deletion strains, locus YMR307W, strain GAS1, hits give low values 0.101 | S. cerevisiae deletion strains, locus YNL067W, strain RPL9B, hits give low values 0.0516 | S. cerevisiae deletion strains, locus YNL071W, strain lat1, hits give low values 0.0698 | S. cerevisiae deletion strains, locus YNL128W, strain TEP1, hits give low values 0.0643 | S. cerevisiae deletion strains, locus YNL153C, strain GIM3, hits give low values 0.0512 | S. cerevisiae deletion strains, locus YNL183C, strain NPR1, hits give low values -0.00339 | S. cerevisiae deletion strains, locus YNL209W, strain ssb2, hits give low values 0.0648 | S. cerevisiae deletion strains, locus YNL233W, strain BNI4, hits give low values 0.0545 | S. cerevisiae deletion strains, locus YNL248C, strain rpa49, hits give low values 0.0607 | S. cerevisiae deletion strains, locus YNL250W, strain rad50, hits give low values 0.0707 | S. cerevisiae deletion strains, locus YNL271C, strain bni1, hits give low values 0.0672 | S. cerevisiae deletion strains, locus YNL298W, strain CLA4, hits give low values 0.0667 | S. cerevisiae deletion strains, locus YNL307C, strain MCK1, hits give low values 0.0744 | S. cerevisiae deletion strains, locus YNL322C, strain KRE1 (second series), hits give low values 0.0728 | S. cerevisiae deletion strains, locus YNL322C, strain KRE1, hits give low values 0.0468 | S. cerevisiae deletion strains, locus YNR049C, strain mso1, hits give low values 0.0631 | S. cerevisiae deletion strains, locus YNR052C, strain pop2, hits give low values 0.0629 | S. cerevisiae deletion strains, locus YOL006C, strain TOP1, hits give low values 0.108 | S. cerevisiae deletion strains, locus YOL147C, strain pex11, hits give low values 0.0586 | S. cerevisiae deletion strains, locus YOR001W, strain rrp6, hits give low values 0.072 | S. cerevisiae deletion strains, locus YOR061W, strain CKA2, hits give low values 0.045 | S. cerevisiae deletion strains, locus YOR069W, strain VPS5, hits give low values 0.046 | S. cerevisiae deletion strains, locus YOR070C, strain gyp1, hits give low values 0.0611 | S. cerevisiae deletion strains, locus YOR080W, strain dia2, hits give low values 0.0794 | S. cerevisiae deletion strains, locus YOR083W, strain WHI5, hits give low values 0.0648 | S. cerevisiae deletion strains, locus YOR106W, strain vam3, hits give low values 0.0647 | S. cerevisiae deletion strains, locus YOR136W, strain idh2, hits give low values 0.0779 | S. cerevisiae deletion strains, locus YOR144C, strain elg1, hits give low values 0.0585 | S. cerevisiae deletion strains, locus YOR184W, strain ser1, hits give low values 0.0845 | S. cerevisiae deletion strains, locus YOR231W, strain MKK1, hits give low values 0.105 | S. cerevisiae deletion strains, locus YOR265W, strain rbl2, hits give low values 0.0654 | S. cerevisiae deletion strains, locus YOR270C, strain vph1, hits give low values 0.0804 | S. cerevisiae deletion strains, locus YOR290C, strain snf2, hits give low values 0.062 | S. cerevisiae deletion strains, locus YOR316C, strain cot1, hits give low values 0.0632 | S. cerevisiae deletion strains, locus YPL051W, strain arl3, hits give low values 0.0645 | S. cerevisiae deletion strains, locus YPL055C, strain LGE1, hits give low values 0.0675 | S. cerevisiae deletion strains, locus YPL078C, strain atp4, hits give low values 0.0648 | S. cerevisiae deletion strains, locus YPL106C, strain sse1, hits give low values 0.0892 | S. cerevisiae deletion strains, locus YPL240C, strain hsp82, hits give low values 0.0586 | S. cerevisiae deletion strains, locus YPL241C, strain CIN2, hits give low values 0.0475 | S. cerevisiae deletion strains, locus YPL256C, strain CLN2, hits give low values 0.126 | S. cerevisiae deletion strains, locus YPR119W, strain clb2, hits give low values 0.0705 | S. cerevisiae deletion strains, locus YPR141C, strain kar3, hits give low values 0.0755 | S. cerevisiae deletion strains, locus YPR163C, strain tif3, hits give low values 0.074 | S. cerevisiae deletion strains, locus YPR167C, strain met16, hits give low values 0.0659 | S. cerevisiae deletion strains, strain wtn01, hits give low values 0.0707 | S. cerevisiae strains, strain wild type, hits give low values 0.0471
